Assay outcomes (PubChem BioAssay)
TDP1 inh = qHTS Assay for Inhibitors of Tyrosyl-DNA Phosphodiesterase (TDP1). Tyrosyl-DNA phosphodiesterase 1 (Homo sapiens), Q9NUW8. recombinant TDP1, AlphaScreen DNA substrate cleavage. Potency, µM (series often up to 130 µM), without a hit: at the highest dose activity change, negative = inhibition, actives largely listed as inhibitors. 350,000 tested, 0.28% active. AID 485290, 2010; also: % is scaled to controls: 0 for no effect and ±100 for the full control effect; nearly all actives have a fitted effect of over 40% in size
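E. coli-derived human Tdp1, 1 nM final. Cpd preinc 15 min RT; substrate 15 nM final, 5 min RT; AS bead mix 10 ug/ml final, 10 min RT. Signal loss = tyrosine-FITC cleavage. No-enzyme wells = max signal.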
BAZ2B inh = qHTS Assay for Inhibitors of BAZ2B. AlphaScreen BAZ2B-H3K14Ac peptide displacement. Bromodomain adjacent to zinc finger domain protein 2B (Homo sapiens), Q9UIF8. Potency, µM (highest dose often 114 µM), inactives show at the top dose activity change, negative = inhibition, most hits filed as inhibitors. 360,000 tested, 4.4% active. AID 504333, 2011; also: % is scaled to controls: 0 for no effect and ±100 for the full control effect; nearly all actives have a fitted effect of over 60% in size
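Compounds, titrated to a top concentration of 110 uM, were incubated 30 min at room temperature with preformed BAZ2B/acetyl-K14 H3 peptide complex (50 nM each). Proximity signal was measured by AlphaScreen after 20 min with beads.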
JMJD2A Tudor inh = qHTS Assay for Inhibitors of JMJD2A-Tudor Domain; Lysine-specific demethylase 4A (Homo sapiens), O75164; AlphaScreen JMJD2A-Tudor / H3K4me3 peptide binding; Potency, µM (titrated, usually from 114 µM), inactives show at the highest dose activity change, negative = inhibition, actives largely listed as inhibitors; 390,000 tested, 4.4% active; AID 504339, 2011; also: % is scaled to controls: 0 for no effect and ±100 for the full control effect; nearly all actives have a fitted effect of over 50% in size
G9a inh = qHTS Assay for Inhibitors of Histone Lysine Methyltransferase G9a | G9a H3K9 monomethylation, AlphaScreen, 2 h | Potency, µM (series often up to 102 µM), without a hit: at the top dose activity, negative = inhibition, actives largely listed as inhibitors | AID 504332, 2011 | 350,000 tested, 8.8% active; also: % is scaled to controls: 0 for no effect and ±100 for the full control effect; nearly all actives have a fitted effect of over 75% in size
Target sequence (Q96KQ7 913-1193 limits assumed): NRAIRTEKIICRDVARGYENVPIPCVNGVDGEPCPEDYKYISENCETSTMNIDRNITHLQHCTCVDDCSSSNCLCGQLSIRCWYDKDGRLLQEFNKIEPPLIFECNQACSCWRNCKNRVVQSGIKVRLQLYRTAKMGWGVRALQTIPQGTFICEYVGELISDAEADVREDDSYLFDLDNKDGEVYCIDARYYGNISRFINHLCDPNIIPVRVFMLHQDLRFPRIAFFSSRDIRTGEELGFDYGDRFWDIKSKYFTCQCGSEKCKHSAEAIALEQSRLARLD
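Compounds were preincubated with 20 nM G9a for 15 min, after which biotinylated H3K9 peptide (500 nM) and SAM (20 uM) started a 2 h room-temperature reaction. Monomethylated product was quantified by antibody-based AlphaScreen chemiluminescence.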
Sfp inh = qHTS Assay for Inhibitors of Bacillus subtilis Sfp phosphopantetheinyl transferase (PPTase) | 4'-phosphopantetheinyl transferase ffp (Bacillus subtilis), Q9F4F7 | Biochemical Sfp PPTase activity, qHTS | Potency, µM, without a hit: largest response in the series, negative = inhibition, hits mostly inhibitors | 310,000 tested, 3.5% active | AID 1490, 2009;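 also: the enzyme is Sfp with the accession as filed and its product quenches rhodamine fluorescence; 0% = enzyme reaction without inhibitor and -100% = no enzyme wells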
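Reaction rates are the 30-min fluorescence difference (ex 525, em 598 nm) in wells containing 15 nM Sfp, 5 uM rhodamine-CoA and 12.5 uM BHQ-2-YbbR at pH 7.6 with 10 mM MgCl2.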
HP1b chromo inh = HTS for Inhibitors of HP1-beta Chromodomain Interactions with Methylated Histone Tails; Potency, µM (highest dose often 114 µM), inactives show at the highest dose activity change, negative = inhibition, most hits filed as inhibitors; 390,000 tested, 0.56% active; AlphaScreen HP1-beta / biotin-H3K9me3 peptide binding; Chromobox protein homolog 1 (Homo sapiens), P83916; AID 540317, 2011; also: nearly all actives have a fitted effect of over 70% in size
Target sequence (P83916 whole entry, looked up): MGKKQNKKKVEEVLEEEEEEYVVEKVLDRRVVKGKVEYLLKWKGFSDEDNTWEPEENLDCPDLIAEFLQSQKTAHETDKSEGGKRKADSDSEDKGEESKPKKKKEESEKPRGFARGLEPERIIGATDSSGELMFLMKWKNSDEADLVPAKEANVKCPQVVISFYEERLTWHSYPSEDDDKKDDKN
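Compound inhibition of the preformed complex between 50 nM HP1-beta and 50 nM biotinylated H3K9me3 peptide was read by AlphaScreen. Buffer was PBS pH 7.4 with 0.01% Tween-20. Incubations ran 30 min at room temperature, with 10 ug/mL donor/acceptor beads.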
* marks the source's active call; other numbers are inactive results; ? = inconclusive; nt = no result given; [ ] = dose if it differs, or a comment. This is a sample that favours compounds with a hit; in the whole collection about 12% have one here. Calls follow the shape of the dose curve; as a rule, active = well fitted curve in the direction sought with a large enough effect; inconclusive = small, poorly fitted or top-dose-only effect, or another doubt; inactive = no such curve, though single readings can be large; an effect the other way counts as inactive or inconclusive. Potency is read from the fitted curve at half-maximal effect.

SMILES	TDP1 inh	BAZ2B inh	JMJD2A Tudor inh	G9a inh	Sfp inh	HP1b chromo inh
O=C(CN1CCN(c2ccc(O)cc2)CC1)N1CCc2ccccc21	5.7%	-36.6%	79.4µM*	10µM*	39.8µM*	?
CCCN1C(=O)/C(=C\C=C2/Sc3ccccc3N2CC)SC1=S	4.8%	?	nt	?	-13.6%	nt
CC(Sc1nc2ccccc2c(=O)[nH]1)C(=O)O (configuration not stated)	-3.4%	-6.6%	-8.2%	3.16µM*	3.8%	13.0%
CCN1CCCc2cc(CN(CCN3CCOCC3)C(=S)Nc3cccc(C)c3)ccc21	10.5%	8.91µM*	11.2µM*	?	14.7%	?
Cc1sc2nc(SCC(=O)Nc3ccc(Cl)c(C(=O)O)c3)[nH]c(=O)c2c1C	nt	nt	-19.2%	nt	nt	20.1%[57 µM]
COC(=O)c1ccccc1NC(=O)CC(NCc1ccccc1)C(=O)O (configuration not stated)	nt	nt	28.2µM*	nt	nt	20.9%
CCc1ccc(C(=O)c2cn(CC(=O)Nc3cccc(OC)c3)c3ccc(OC)cc3c2=O)cc1	nt	50.1µM*	11.2µM*	10µM*	nt	3.4%
COCCN1CCc2[nH]c(=S)[nH]c(=O)c2C1	-2.3%	?	-2.1%	31.6µM*	56.2µM*	24.8%
Cc1nc(-n2nc(C)c(CCC(C)C)c2C)sc1C(=O)Nc1cccc(Cl)c1C	-5.7%	?	-9.6%	14.1µM*	nt	31.0%
CC(c1ccccc1)N1CCC(CNC(=S)Nc2cccc(Cl)c2)C1 (configuration not stated)	5.4%	-13.1%	-25.9%	-50.9%	3.6%	19.2%
Cc1cccc(N2CCN(C(=O)CCS(=O)(=O)c3ccc(Br)cc3)CC2C)c1 (configuration not stated)	nt	31.6µM*	?	25.1µM*	-9.5%	28.2µM*
CCn1c(C)c(C2=CCN(S(=O)(=O)c3ccccc3)CC2)c2ccccc21	6.8%	?	?	39.8µM*	-13.6%	?
O=C(NCCc1nc2ccccc2[nH]1)c1ccc([N+](=O)[O-])cc1	2.4%	-1.7%	-20.7%	-6.7%	1.7%	17.6%
COc1ccc(NC(=O)/C=C/c2ccc(Br)o2)cn1	20µM*	?	?	?	25.1µM*	?
Nc1nnc(CC(=O)N/N=C/c2cccc([N+](=O)[O-])c2)s1	-1.5%	-32.1%	-12.2%	38.1%[12.7 µM]	50.1µM*	27.3%
COc1ccc(OC)c(S(=O)(=O)Nc2ccc(-c3ccc4nncn4n3)cc2)c1	-9.0%	-0.1%	-1.4%	12.6µM*	nt	?
Cc1ccc(S(=O)(=O)N2CCN(C(=O)c3ccc(N4CCCCC4)c([N+](=O)[O-])c3)CC2)cc1	4.7%[56.1 µM]	?	?	31.6µM*	12.8%	-19.6%
CCOC(=O)c1[nH]c2c(c1Cc1ccccc1OC)C(=O)CC(c1ccc(OC)cc1)C2 (configuration not stated)	5.0%	-32.5%	-18.2%	-27.7%[59 µM]	nt	7.9%
Cc1ccc(C(=O)NNC(=O)CCC(=O)Nc2cccc(Cl)c2C)cc1	-9.1%	-7.5%	-1.4%	6.6%	79.4µM*	31.3%
O=C(CNC(=O)c1cccc(F)c1)OCC(=O)N1CCN(C(=O)c2ccco2)CC1	-1.2%	0.2%	-9.1%	-11.9%[59 µM]	2.9%	33.7%
O=C(COC(=O)C1CC1)Nc1nc(-c2ccc(F)c(F)c2)cs1	-12.3%[0.505 µM]	7.7%	-7.1%	2.8%	nt	25.9%
CC(C)c1ccc(NC(=O)C2CCN(C(=O)[C@@H]3Cc4ccccc4CN3)CC2)cc1	3.1%	-21.5%	-21.4%	nt	0.0%	16.0%
CC1CCN(CC(O)COCCOc2ccc(Br)cc2)CC1 (configuration not stated)	-1.8%	9.4%	3.9%[57.1 µM]	18.2%[59 µM]	14.6%	46.9%
Cc1cc(C(=O)CCC(=O)N(C)CC(=O)Nc2ccccc2Br)c(C)s1	5.6%[0.505 µM]	7.7%	-28.3%	3.3%	nt	12.9%
COc1ccc(-n2c(=O)c3c(c4cc(OC)ccc4n3C)n(C)c2=O)cc1	5.6%	-1.7%	-6.6%	-2.1%[59 µM]	nt	31.6%
SMILES	TDP1 inh	BAZ2B inh	JMJD2A Tudor inh	G9a inh	Sfp inh	HP1b chromo inh
Cc1ccc(-c2ccc(CCC(=O)O)o2)cc1	2.1%	-34.1%	?	?	44.7µM*	-14.9%
CC(=O)Nc1ccc(S(=O)(=O)Oc2cccc(/C=C3\SC(N)=NC3=O)c2)cc1	6.2%	-31.1%	25.1µM*	-1.2%[59 µM]	-8.9%	-0.8%
O=C(NCCc1ccc(Cl)cc1)C1CCC(=O)N1C1CCCC1 (configuration not stated)	5.9%	-36.9%	1.7%	44.7µM*	4.5%	20.6%
O=C(Nc1ccc(C(=O)N2CCCc3ccccc32)cc1)c1cccs1	nt	-2.7%	100µM*	29.4%	-9.4%	9.0%
Cc1noc(C)c1C(=O)N1CCC2(CCCN(c3ncccn3)C2)CC1	nt	nt	nt	0.1%[12.7 µM]	-7.2%	nt
CN1CCN(C2=C(NS(=O)(=O)c3cccs3)C(=O)c3ccccc3C2=O)CC1	nt	-14.8%	-19.3%	?	3.4%	-14.1%
COc1ccc(OC)c(NC(=O)c2cccc(N3C(=O)C4C5C=CC(C6CC56)C4C3=O)c2)c1 (configuration not stated)	7.5%	-26.5%	-19.4%	2.7%	-0.5%	-1.1%[57 µM]
Cc1ccc(N(CCC#N)C(=O)COC(=O)c2cc(C)oc2C)cc1	-1.8%[56.1 µM]	-30.9%	-14.9%	2.6%[2.33 µM]	nt	20.2%
CCOC(=O)c1ccc(NC(=O)CCn2ccc(C)n2)cc1	3.2%	-2.1%	-11.0%	13.4%[59 µM]	nt	10.6%
Cc1ccc(N2C(=O)CCC2=O)c(C)c1	nt	nt	-7.2%	nt	nt	16.7%
COC(=O)C1=C(C)C(c2ccc(OC)cc2)NC(=S)N1 (configuration not stated)	0.0%	-0.3%[57.1 µM]	-21.3%[57.1 µM]	20.7%[12.7 µM]	8.3%	39.0%
CCn1c(C)c(C)c2cc(C(=O)NCCCN3CCN(C)CC3)ccc21	3.4%	?	-27.8%	?	4.0%	-6.1%
CCN(CC)c1cc2c(cc1F)c(=O)c(S(=O)(=O)c1ccc(OC)cc1)cn2CC	0.0%	0.3%	-11.2%	-12.5%[59 µM]	nt	33.8%
COc1ccc(CNC(=O)C(C)n2ccc3cc(S(=O)(=O)N4CCCC4)ccc32)cc1OC (configuration not stated)	5.6%	-15.0%	-0.7%	?	nt	32.8%
